Structures can show the parent of a compound that is named as a salt. Whole data set: some 2,800 compounds, median “cell viability relative to vehicle” near 0.98, cut for the lowest 2% near 0.45. The sample holds the lowest values, similar compounds and a random draw of the others, so the mix is not that of the screen.

In the test the test system is NCI-H2228 alectinib-DTP. As to the kind of experiment: cell viability relative to vehicle (fraction of vehicle); NCI-H2228 is an ALK-positive lung cancer line and DTP means drug-tolerant persister; higher = less growth inhibition. To be noted: 100 nM; treatment time 6 days. An outline of the steps:
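The 3114-agent TargetMol anti-cancer compound library was tested at 100 nM for 6 days on parental NCI-H2228 cells and on persister cells derived with 1000 nM of a targeted drug for 13 days. ATP readout by the CellTiter-Glo 3D Cell Viability Assay gave cell viability relative to DMSO vehicle-treated cells.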
For the compound `C[C@H](O)[C@@H](O)[C@@H](O)[C@H](O)C=O` [L-(-)-Fucose], the cell viability is 1.09. Then `O=C(O)c1ccc(S(=O)(=O)N(Cc2ccc(OC(F)(F)F)cc2)c2ncc(C(F)(F)F)cc2Cl)cc1`, with 0.969; and `O=C(Nc1ccc2[nH]nc(-c3ccncc3)c2c1)[C@@H]1CCN(CC(=O)N2CCN(c3ccc(-c4ncccn4)cc3)CC2)C1`, with 0.831.

The compound `COc1ccccc1C(=O)Nc1cc2c(cc1N1CCCCC1)n(C)c(=O)n2C` showed a cell viability of 0.977. As to `CC(=O)O[C@H](CC=C(C)C)C1=CC(=O)c2c(O)ccc(O)c2C1=O` [Acetyl shikonin], the cell viability was 1.05.

Take `Cc1nc(Nc2ccc(F)cc2)nc(N2CCc3ccccc3C2C)c1C` (centres undefined) [Revaprazan hydrochloride]: the cell viability was determined as 0.852.

`Cc1cc(Nc2ncc3c(n2)N(C)C(=O)N(c2cc(NC(=O)c4cccc(C(F)(F)F)c4)ccc2C)C3)n(C)n1` [Pluripotin]: the cell viability was found to be 0.301. The result for `Cc1ccc(C(=O)Nc2cccc(C(F)(F)F)c2)cc1Nc1nc(-c2cccnc2)nc2c1cnn2C` reads 0.974; that for `Cc1cc(C(=O)Nc2cccc(C(=O)Nc3cccc(C(F)(F)F)c3)c2)on1`, 1.1; that for `COc1cc2nccc(Oc3ccc(NC(=O)c4cn(C(C)C)c(=O)n(-c5ccc(F)cc5)c4=O)cc3F)c2cc1OC`, 0.893.

`COC1(c2sc3c(N4CCOCC4)nc(-c4cnc(N)nc4)nc3c2C)COC1` displayed a cell viability of 0.496.

In turn, `Cc1c(CN2CCN(S(C)(=O)=O)CC2)sc2c(N3CCOCC3)nc(-c3cnc(N)nc3)nc12` showed a cell viability of 0.514.

Compound `Cc1c(CN2CCN(C(=O)[C@H](C)O)CC2)sc2c(N3CCOCC3)nc(-c3cnc(N)nc3)nc12` [Apitolisib] showed a cell viability of 0.434.

In turn, `CONC(=O)c1ccccc1Nc1cc(Nc2cc(C)nn2C(C)C)ncc1Cl` gave a cell viability of 0.889. Turning to `COc1ccc(-c2ccc3ncc4c(c3c2)n(-c2ccc(N3CCNCC3)c(C(F)(F)F)c2)c(=O)n4C)cn1`, the cell viability was 0.373.

For the compound `Nc1ccc(-c2ccc3ncc4ccc(=O)n(-c5cccc(C(F)(F)F)c5)c4c3c2)cn1` [Torin 2], the cell viability is 0.414. `CCC(=O)N1CCN(c2ccc(-n3c(=O)ccc4cnc5ccc(-c6cnc7ccccc7c6)cc5c43)cc2C(F)(F)F)CC1` [Torin 1] came in with a cell viability of 0.437. Then `CC(C)n1c(=O)n(C)c2cnc3cc(F)c(-c4ccc(OCCCN5CCCCC5)nc4)cc3c21`, with 0.883; and `CCC(=O)N1CC[C@H](Nc2ncnc3c2CN(c2cnc(OC)c(C(F)(F)F)c2)CC3)C1` [Leniolisib], with 0.904; and `CN(C)CCCOc1ccc(-c2ccc3ncc4c(c3c2)n(C2CCOCC2)c(=O)n4C)cn1`, with 0.878. The result for `Cn1cc(C2=C(c3cccc(N)c3)C(=O)NC2=O)c2ccccc21` reads 0.932. `Cc1nc2cccc(N)c2c(=O)n1C1CCC(=O)NC1=O` (centres undefined) [Avadomide] gave a cell viability of 0.982. The compound `O=C([O-])CN(CCN(CC(=O)[O-])CC(=O)O)CC(=O)[O-].[Na+].[Na+].[Na+]` [Edetate Trisodium] returned a cell viability of 1.15.

The compound `O=C(NO)c1cnc(NC2(c3ccccc3)CC2)nc1` gave a cell viability of 1.01. Then `C=CC(=O)Nc1cccc(Oc2nc(Nc3ccc(N4CCN(C)CC4)c(F)c3)nc3[nH]ccc23)c1` [Avitinib], with 0.747; and `O=C(O)c1ccc2c(c1)C(=O)c1ccccc1C2=O`, with 1.08. Compound `O=c1cc(-c2ccc(O[C@@H]3O[C@H](CO)[C@@H](O)[C@H](O)[C@H]3O)cc2)oc2cc(O)c([C@@H]3O[C@H](CO)[C@@H](O)[C@H](O)[C@H]3O[C@@H]3OC[C@H](O)[C@H](O)[C@H]3O)c(O)c12` [Vaccarin] yielded a cell viability of 0.919.

Consider `C[C@H]1COC2(CCN(c3nc(=O)c4cc(C(F)(F)F)cc([N+](=O)[O-])c4s3)CC2)O1`, for which the cell viability came out at 1.05. The result for `COC[C@H](NC(=O)c1cnc(C)s1)C(=O)N[C@@H](COC)C(=O)N[C@@H](Cc1ccccc1)C(=O)[C@@]1(C)CO1` [Oprozomib] reads 0.371.

Compound `CC(NC(=O)C(Cc1ccccc1)NC(=O)OCc1ccccc1)C(=O)CF` (centres undefined) gave a cell viability of 0.979. As for `CC(=O)NC(Cc1ccccc1)C(=O)O` (centres undefined) [Afalanine], the cell viability came to 0.984. Regarding `Cc1cc(F)c(C(=O)Nc2cccc(-c3nncn3C(C)C)n2)cc1-n1cnc(C2CC2)c1` [Selonsertib], the cell viability worked out at 0.918.

`O=c1[nH]c(=O)n([C@@H]2O[C@H](CO)[C@@H](O)[C@H]2O)cc1F` [5-Fluorouridine] had a cell viability of 0.837. Compound `Cn1nccc1Nc1nccc(-c2cc3c(s2)C(C)(C)N(CCN2CCOCC2)C3=O)n1` showed a cell viability of 1.06. In turn, `CC(C)n1ncnc1-c1cn2c(n1)-c1ccc(O[C@@H](C)C(N)=O)cc1OCC2` had a cell viability of 0.717. As for `Cc1nc(-c2cn3c(n2)-c2ccc(-c4cnn(C(C)(C)C(N)=O)c4)cc2OCC3)n(C(C)C)n1` [Taselisib], the cell viability is 0.425. `O[C@H]1[C@H]2c3cc4c(cc3CN3CCC(=C[C@@H]1O)[C@H]23)OCO4` [Lycorine chloride] displayed a cell viability of 0.966. Then `CC(=O)N[C@H]1CSSC[C@@H](C(N)=O)NC(=O)[C@H](C(C)C)NC(=O)[C@H](C)NC(=O)[C@H](Cc2c[nH]cn2)NC1=O` [Exherin trifluoroacetate], with 1.11; and `COc1cc2c(NC3CCN(C(C)C)CC3)nc(C3CCCCC3)nc2cc1OCCCN1CCCC1`, with 1.15; and `N[C@@H](CCCCNC(=O)C(F)(F)F)C(=O)O` [N-6-Trifluoroacetyl-L-lysine], with 0.966. The result for `Cc1ncc(NC(=O)c2ccc(CN3CCN(C)CC3)c(C(F)(F)F)c2)cc1Nc1nccc(-c2cccnc2)n1` [Flumatinib] reads 1.15; that for `Cc1ccc(C(=O)Nc2ccc(CN3CCN(C)CC3)c(C(F)(F)F)c2)cc1C#Cc1cnc2[nH]ncc2c1` [GZD824 Dimesylate], 0.33. Then `Cc1ccc(C(=O)Nc2ccc(CN3CCN(C)CC3)c(C(F)(F)F)c2)cc1C#Cc1cnc2cccnn12` [Ponatinib], with 0.834; and `Cc1ccc(C(=O)Nc2ccc(CN3CCN(C)CC3)c(C(F)(F)F)c2)cc1C#Cc1cnc2[nH]ncc2c1`, with 0.423. `CCN1CCN(Cc2ccc(NC(=O)c3ccc(C)c(NC(=O)c4cncc(-c5cccs5)c4)c3)cc2C(F)(F)F)CC1` returned a cell viability of 0.789. The result for `CS(=O)(=O)Nc1ccc([N+](=O)[O-])cc1OC1CCCCC1` reads 1.12; that for `S=C(N/N=C1/CCCc2cccnc21)N1CCN(c2ccccn2)CC1`, 1.09; that for `C/C(=N\NC(=S)N1CCC1)c1ccccn1`, 0.362. Regarding `Cc1ccc(/C(=C\CN2CCCC2)c2ccccn2)cc1` [Triprolidine hydrochloride], the cell viability stood at 1.18.

For the origin of these results see the supplement of paper PMC10600219.
